HTT ATP protect = cytoprotection in Huntington HTT-Q103 PC12 cell model. AID 1471. Potency, µM (highest dose often 56.4 µM), for inactives: cytoprotection (ATP increase), most hits filed as activators. PC12 HTT-Q103 induced, cytoprotection, ATP luminescence, 40 h. hit rate 0.14% among 230,000; further: % of control where 0% means no effect; nearly all actives have a fitted effect of over 45% in size
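PC12 cells stably carrying ecdysone-inducible Htt exon 1 (Q103)–GFP were induced with 100 nM tebufenozide (final) alongside library compounds in a dose series. Cytoprotection was scored as retained ATP by ATPlite luminescence.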
LMNA splice mod = LMNA splicing modulation | HeLa LMNA splicing GFP/RFP minigene ratio, 48 h | Potency, µM (highest dose often 46.1 µM), for inactives: at the top dose ratio change, negative = inhibition, actives largely listed as inhibitors | hit rate 0.01% among 200,000 | AID 1487; active means well fitted inhibition curve with a large enough effect in the signal ratio, with a control signal flat, not every such curve was filed as active; inconclusive means small, poorly fitted or top-dose-only effect, or effect the other way, or a change in a side signal; the % refers to the signal ratio; further: on the % scale 0 is the no-effect control and ±100 the full control effect
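S3 HeLa cells stably expressing lamin A-EGFP splicing minigene plus DsRed2, 600 cells/well, 48 h compound exposure at 37C. Laser-scanning cytometry; analysed as GFP (500-530 nm)/RFP (575-640 nm) total intensity ratio; 0.5% DMSO vehicle.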
HttQ103 aggreg = inhibitors of mutant huntingtin aggregate formation in PC12 cells; PC12 HttQ103-GFP aggregates, Acumen cytometry, 40 h; Potency, µM (titrated, usually from 46.1 µM), for inactives: at the top dose activity change, negative = inhibition, usual class: inhibitors; hit rate 1.1% among 220,000; AID 1688; further: on the % scale 0 is the no-effect control and ±100 the full control effect; nearly all actives have a fitted effect of over 60% in size
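PC12 cells with ecdysone-inducible HTT exon1 Q103-GFP, induced by 100 nM tebufenozide, given compounds in a concentration series. GFP aggregates (1–25 um, 6 SD above background) counted in lysates by laser-scanning cytometry, 488 nm excitation.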
ALDH1A1 inh = blocks purified human ALDH1A1 activity; hit rate 7.3% among 220,000; Potency, µM (highest dose often 75.3 µM), without a hit: at the top dose activity, negative = inhibition, hits mostly inhibitors; Purified ALDH1A1, NADH fluorescence, propionaldehyde substrate; active means well fitted inhibition curve with a large enough effect, not every such curve was filed as active; inconclusive means small, poorly fitted or top-dose-only effect, or another doubt; inactive means no such curve, though single readings can be large or run the other way;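 further: plate controls were no enzyme wells and a reference inhibitor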
KinaseGlo FLuc = counter-screen: inhibitors of Kinase-Glo firefly luciferase; hit rate 0.28% among 200,000; Kinase-Glo luciferase, ATP luminescence, 8 min; Q27757; Potency, µM (highest dose often 38.3 µM), for inactives: at the top dose activity change, negative = inhibition, usual class: inhibitors; further: on the % scale 0 is the no-effect control and ±100 the full control effect; nearly all actives have a fitted effect of over 60% in size
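Substrate mix (final 50 mM imidazole pH 7.2, 50 mM KCl, 7 mM MgCl2, 10 uM ATP, 0.01% Tween 20, 0.05% BSA) plus pin-tool compound, then Kinase-Glo detection mix; 8 min ambient, luminescence read.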
HPGD block = inhibitors of human 15-hydroxyprostaglandin dehydrogenase (HPGD). Potency, µM, for the others: at the highest dose activity change, negative = inhibition, usual class: inhibitors. P15428. purified HPGD, NADH fluorescence kinetic, PGE2 substrate. hit rate 4.3% among 150,000; active means well fitted inhibition curve with a large enough effect, not every such curve was filed as active; inconclusive means small, poorly fitted or top-dose-only effect, or another doubt; inactive means no such curve, though single readings can be large or run the other way; further: on the % scale 0 is the no-effect control and ±100 the full control effect
Target sequence (P15428 whole entry, looked up): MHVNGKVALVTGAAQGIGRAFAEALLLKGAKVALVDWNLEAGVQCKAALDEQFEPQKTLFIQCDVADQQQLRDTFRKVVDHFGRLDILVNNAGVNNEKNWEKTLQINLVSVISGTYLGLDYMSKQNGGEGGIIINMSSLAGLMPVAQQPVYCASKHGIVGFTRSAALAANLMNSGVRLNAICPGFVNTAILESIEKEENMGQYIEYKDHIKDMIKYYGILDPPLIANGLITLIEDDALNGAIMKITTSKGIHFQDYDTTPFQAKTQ
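20 nM HPGD preincubated 15 min at room temperature with compound in 50 mM Tris-HCl pH 8, 0.01% Tween 20. Started with 1 mM NAD+ and 30 uM prostaglandin E2; NADH fluorescence (360/450 nm) read 5 times over 30-s intervals, last minus first.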
Numbers without * were called inactive; i = inactive; ? = inconclusive; . = not tested or not shown; ! = a repeat was not active; [ ] = another dose, or the depositor's remark. An excerpt weighted towards active compounds, which were near 9% of everything screened. Unless noted, the call rests on the fitted dose curve; in most records, active means well fitted curve in the direction sought with a large enough effect; inconclusive means small, poorly fitted or top-dose-only effect, or another doubt; inactive means no such curve, though single readings can be large; an effect the other way counts as inactive or inconclusive. Potency means the concentration at half of the fitted maximal effect.

SMILES	HTT ATP protect	LMNA splice mod	HttQ103 aggreg	ALDH1A1 inh	KinaseGlo FLuc	HPGD block
CCn1c(C(=O)N2CCC(C(=O)NCCCSC3CCCCC3)CC2)cc2sccc21	-4.4%	-17.3%	?	3.16µM*	6.4%	-15.1%
CC(=O)N1CCN(C(=O)CSc2nc3c(cnn3-c3ccccc3)c(=O)[nH]2)CC1	2.6%	-0.5%	20.8%	25.1µM*	-3.1%	?
Cc1ccc(C2C(C(=O)O)c3ccccc3C(=O)N2C)c(C)c1 (centres undefined)	.	?	4.4%	13.8%	4.8%	-7.1%
CC(=O)N1CCN(CC(=O)Nc2cccc(S(=O)(=O)N3CCCCCC3)c2)CC1	-15.0%	?	-1.1%	-4.9%	2.0%	.
O=C(OCCN1C(=O)c2ccccc2C1=O)c1cnccn1	-4.8%[10 µM]	-1.8%	21.4%	8.2%	0.3%	-10.7%
O=S(=O)(NCCCCCNS(=O)(=O)c1ccccc1)c1ccccc1	16.0%[1.9 µM]	?	-26.1%	0.562µM*	-1.8%	-11.1%
CC(C)(C)CC(=O)Nc1ccc(C(N)=O)cc1	21.2%[10 µM]	6.7%	15.2%	6.2%	1.5%	-8.3%
C/C=C(/C)C(=O)Nc1cccc(C2=NOC3(C2)C[C@H](C(N)=O)N(C(=O)COc2ccc(Cl)cc2)C3)c1 (some centres undefined)	12.9%[10 µM]	.	27.5%[9.22 µM]	.	.	.
CCCN1CCOC(CC(=O)Nc2ccc([N+](=O)[O-])cc2)C1=O (centres undefined)	13.7%	.	-9.0%	8.91µM*	3.3%	.
Cc1cc(NC(=O)COc2cccc(Oc3ccccc3)c2)no1	-10.7%[1.9 µM]	?	-14.8%	6.2%	-1.8%	-5.7%
O=C(Nc1ccc(N2CCOCC2)c(Cl)c1)c1ccccc1F	-33.4%	4.0%	26.6%	?	3.4%	15.8µM*
Cc1nc(C)n(CC(=O)N2CCCC(C(=O)c3ccc(Cl)cc3C)C2)n1 (centres undefined)	-15.2%[10 µM]	.	-9.7%[9.22 µM]	3.6%	.	.
N#CC1=C(N)Oc2c(ccc3cccnc23)C1c1cccnc1 (centres undefined)	-53.6%[10 µM]	?	?	?	2.5%	?
COc1cccc(OCC(=O)NNC(=S)Nc2ccc(Cl)cc2Cl)c1	5.1%	.	16.9%	2µM*	1.0%	.
Cc1c(N=C2C=C(Br)C(=O)C(Br)=C2)c(=O)n(-c2ccccc2)n1C	12.2%[10 µM]	.	?	10µM*	?	.
COc1ccc(/C=C/C(=O)NC2CCCCCC2)cc1S(=O)(=O)N1CCOCC1	32.1%[10 µM]	-12.6%	8.6%	?	-3.2%	-11.2%
O=C1c2ccccc2S(=O)(=O)N1CC(O)Cn1ccc2ccccc21 (centres undefined)	20.8%	10.2%	7.0%	12.6µM*	1.5%	-19.1%
Cc1nc(NC(=O)CSc2nnc3ccccn23)c(Cl)cc1Cl	-11.6%	11.7%	4.3%	16.0%	-1.4%	-3.0%
COc1cc(C2CC(=O)Oc3cc(O)ccc32)cc(OC)c1OC (centres undefined)	-17.2%	.	.	-0.5%	0.6%[39.9 µM]	-7.0%
C[C@@H](C(=O)NCCc1c[nH]c2ccccc12)[C@H]1C[C@]1(C)[C@H](NC(=O)OCc1ccccc1)c1ccccc1	10.3%	?	?	10µM*	-0.4%	-19.2%
CC(C)NC(=O)c1cnc(N2CCN(c3ccccn3)CC2)c2ccccc12	-8.7%	?	-19.2%	31.6µM*	0.8%	?
CCC(C)NC(=S)N1CCN(Cc2ccccc2)CC1 (centres undefined)	.	.	0.562µM*	6.8%	-2.0%	.
CCN(CC)c1ccc2c(C)cc(=O)oc2c1	-19.4%	.	.	?	.	?
CC(Sc1nnc(NC2CCCCC2)s1)C(=O)Nc1ccc2c(c1)C(=O)c1ccccc1C2=O (centres undefined)	-18.5%[10 µM]	7.1%	-24.1%	25.1µM*	0.0%	?
COc1ccccc1-n1cnc2cc(NCc3ccccc3O)ccc21	-17.0%[10 µM]	.	5.1%[9.22 µM]	.	.	.
COC(=O)c1ccc(-c2ccc(/C=N/N3C(=O)C4C5C=CC(CC5)C4C3=O)o2)cc1 (centres undefined)	.	.	.	i	-2.9%	.
Cc1cc(C2=NNC(=NCCc3ccccc3)SC2)c(C)n1-c1c(C)n(C)n(-c2ccccc2)c1=O	0.6%[10 µM]	.	-8.1%[9.22 µM]	.	.	.

Assay outcomes as filed in PubChem.
